# Reference: PubChem BioAssay AID1733 (National Center for Advancing Translational Sciences (NCATS), 2009)
# Inconclusive results are not listed. Entries that show only a call come without a potency. A number with no mark means an inactive call. The source made the active and inactive calls. Calls follow the shape of the dose curve; as a rule, active = well fitted inhibition curve with a large enough effect; inconclusive = small, poorly fitted or top-dose-only effect; inactive = flat fitted curve, though single readings scatter.
# Biological target: Luciferin 4-monooxygenase (Photinus pyralis) (UniProt P08659)
# Sequence (P08659 whole entry, looked up, canonical isoform): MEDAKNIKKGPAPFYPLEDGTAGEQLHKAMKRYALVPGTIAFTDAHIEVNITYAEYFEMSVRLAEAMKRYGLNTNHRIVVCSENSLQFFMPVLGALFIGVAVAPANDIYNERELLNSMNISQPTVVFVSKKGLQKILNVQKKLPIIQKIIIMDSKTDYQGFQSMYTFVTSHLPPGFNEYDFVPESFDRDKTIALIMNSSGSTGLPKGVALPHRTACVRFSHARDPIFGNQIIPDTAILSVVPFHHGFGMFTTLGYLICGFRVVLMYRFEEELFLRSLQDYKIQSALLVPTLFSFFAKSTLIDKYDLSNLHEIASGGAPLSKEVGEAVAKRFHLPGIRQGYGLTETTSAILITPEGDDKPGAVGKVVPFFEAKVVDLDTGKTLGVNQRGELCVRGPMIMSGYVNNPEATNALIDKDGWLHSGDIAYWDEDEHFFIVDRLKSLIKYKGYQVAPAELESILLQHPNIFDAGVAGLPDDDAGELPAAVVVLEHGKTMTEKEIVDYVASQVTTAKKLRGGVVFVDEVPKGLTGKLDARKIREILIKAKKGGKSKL
# Test: Counterscreen Assay for Enhancers of SMN2 Splice Variant Expression: Interaction with Luciferase Reporter
# Method in brief: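 Direct luciferase interaction measured as luminescence from britelite plus reagent, added after 5 min room-temperature preincubation of compound with 5 nM purified firefly enzyme in Tris-acetate buffer, pH 7.6, with Mg, BSA and Tween.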
Structure (SMILES),Potency,"activity change, negative = inhibition"
FC(F)(F)c1nnc(-c2ccccc2)nc1Oc1ccccc1,11.2 µM (active),–
COc1c(C)c2c(c(O)c1C/C=C(\C)CCC(=O)O)C(=O)OC2,inactive,–
Cc1ccc(-c2csc(N3CCC(NS(=O)(=O)c4ccc5c(c4)OCCO5)CC3)n2)cc1,inactive,–
OC[C@H]1O[C@@H](n2cnc3c(Nc4ccccc4)ncnc32)[C@H](O)[C@H]1O,inactive,–
OCCCNc1nc(-c2ccc(Br)cc2)nnc1-c1ccc(Cl)cc1,inactive,–
COC(=O)C1=C(CN2CCc3ccccc32)NC(=O)NC1c1cc(C)ccc1C (centres undefined),–,18.7% [at 48.7 pM]
O=S(=O)(NC1CCCc2ccccc21)c1cnc[nH]1 (centres undefined),–,3.43% [at 48.7 pM]
Cc1oncc1C(=O)Nc1ccc(C(F)(F)F)cc1,0.891 µM (active),–
Cc1nnc(-c2ccccc2)[nH]c1=O,inactive,–
NC(=O)C1(N2CCCCC2)CCN(c2nc(-c3ccccc3)cs2)CC1,inactive,–
COC(=O)C1=C(C)NC(=O)/C1=C\c1cc(C)n(-c2ccccc2F)c1C,–,8.15% [at 48.7 pM]
O=C1CCC(C(=O)Nc2cccc3ccccc23)N1 (centres undefined),–,7.8% [at 48.7 pM]
COc1ccc(-c2csc(N3CCC(c4ccccc4)CC3)n2)cc1,inactive,–
O=C(O)c1cccc(COc2ccc(CO)cc2Cl)c1,7.08 µM (active),–
O=c1cc(N2CCN(c3cccc(Cl)c3)CC2)[nH]c(=O)n1C1CCCCC1,–,-4.08% [at 48.7 pM]
C#CCn1c(S(=O)(=O)Cc2ccccc2Cl)nc(-c2ccccc2)c1-c1ccccc1,–,12% [at 48.7 pM]
Cc1[nH]c2ccccc2c1-c1nc(-c2ccc(Cl)cc2)nnc1-c1ccccc1,inactive,–
Cc1ccc(C2c3c(oc4ccccc4c3=O)C(=O)N2CCCN2CCOCC2)o1 (centres undefined),12.6 µM (active),–
CCCc1sc(N2CCCC(C(N)=O)C2)nc1-c1ccccc1 (centres undefined),inactive,–
O=C(Nc1nc(-c2ccc3ccccc3c2)cs1)C1CCN(S(=O)(=O)c2cccs2)CC1,inactive,–
Nc1ccccc1-c1nnn(CC(=O)N2CCCc3ccccc32)n1,–,2.12% [at 48.7 pM]
CC1CN(c2nc(-c3ccc(Br)cc3)nnc2-c2ccccc2)CC(C)N1 (centres undefined),inactive,–
CCOc1ccc2nc(N3CCC(C(=O)N4CCN(c5ccccn5)CC4)CC3)sc2c1,inactive,–
Clc1ccc(-c2nnc(-c3ccccc3)nc2N2CCSCC2)cc1,11.2 µM (active),–
